Assay results from PubChem BioAssay (NCI).
Several values for one entry are separate records, joined by “and”; a condition that tells them apart may be missing. Equal values may be shown once. Compounds without any hit were thinned out: in the full panel of roughly 79,000, 15% have a hit. Where a structure was tested more than once in an assay, its records may differ in their call. Activity calls are given as the source filed them. Rule as the data show it: active = growth inhibition above about 70%; inactive = the rest.

Assays:
[1] = NCI Yeast Anticancer Drug Screen. Data for the rad50 strain (AID 155);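 also: 0% = growth of vehicle-only cultures of the same strain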; details: S. cerevisiae rad50 strain growth inhibition, stronger effect = higher value
Summary of the method: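 Yeast carrying a defined DNA repair defect were exposed to test compounds, and growth was compared with vehicle-treated controls to give percent inhibition.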

[2] = NCI Yeast Anticancer Drug Screen. Data for the mec2-1 strain (AID 157); details: S. cerevisiae mec2-1 strain, stronger effect = higher value
Summary of the method: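 Strain: mec2-1 (DNA repair/cell cycle alteration). Compound exposure, then growth measured; inhibition expressed relative to vehicle.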

[3] = NCI Yeast Anticancer Drug Screen. Data for the sgs1 mgt1 strain (AID 161);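 also: 0% = growth of cultures given vehicle only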; details: S. cerevisiae sgs1 mgt1 strain, stronger effect = higher value
Summary of the method: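 Genetically altered yeast, compound exposure, growth inhibition relative to vehicle.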

[4] = NCI Yeast Anticancer Drug Screen. Data for the bub3 strain (AID 167); details: S. cerevisiae bub3 mutant strain, stronger effect = higher value
Summary of the method: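 Compounds were applied to a genetically altered yeast strain carrying a cell-cycle control defect. Growth inhibition was scored against vehicle-treated controls.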

[5] = NCI Yeast Anticancer Drug Screen. Data for the mlh1 rad18 strain (AID 175); details: S. cerevisiae mlh1 rad18 strain growth inhibition, stronger effect = higher value
Summary of the method: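 Read-out is yeast growth inhibition, calculated against vehicle-only controls. The compound was applied to a strain engineered with DNA damage repair alterations.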

[6] = NCI Yeast Anticancer Drug Screen. Data for the cln2 rad14 strain (AID 165);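 also: 0% = growth equal to vehicle treated cultures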; details: S. cerevisiae cln2 rad14 strain, stronger effect = higher value
Summary of the method: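 Compounds are applied to the cln2 rad14 yeast strain, and growth is then compared with that of vehicle-treated cultures to give inhibition.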

[7] = at 5.0 µM (retest, dose inferred, filed as 0.5)
[8] = at 50.0 µM (retest, dose inferred, filed as 5.0)

## CCCCC1C(=O)NC(=S)N(c2ccccc2)C1=O (centres undefined)
[1]; [7]
  growth inhibition: -4% (inactive)
[1]; [8]
  growth inhibition: -1% (inactive)
[1]; at 50.0 µM
  growth inhibition: -1.75% (inactive)
[2]; [7]
  growth inhibition: -3% (inactive)
[2]; [8]
  growth inhibition: 11% (inactive)
[2]; at 50.0 µM
  growth inhibition: -1.25% (inactive)
[3]; [7]
  growth inhibition: 3% (inactive)
[3]; [8]
  growth inhibition: 17% (inactive)
[3]; at 50.0 µM
  growth inhibition: 7.5% (inactive)
[4]; [7]
  growth inhibition: 0% (inactive)
[4]; [8]
  growth inhibition: 4% (inactive)
[4]; at 50.0 µM
  growth inhibition: 11.1% (inactive)
[5]; [7]
  growth inhibition: -9% (inactive)
[5]; [8]
  growth inhibition: 1% (inactive)
[5]; at 50.0 µM
  growth inhibition: 13.8% (inactive)

## C=C(C)C1(CCCC)C(=O)NC(=S)NC1=O
[1]; [7]
  growth inhibition: 0% (inactive)
[1]; [8]
  growth inhibition: 60% (inactive)
[1]; at 50.0 µM
  growth inhibition: 29.9% (inactive)
[2]; [7]
  growth inhibition: -18% (inactive)
[2]; [8]
  growth inhibition: 49% (inactive)
[2]; at 50.0 µM
  growth inhibition: 11.8% (inactive)
[3]; [7]
  growth inhibition: -14% (inactive)
[3]; [8]
  growth inhibition: 61% (inactive)
[3]; at 50.0 µM
  growth inhibition: 34.8% (inactive)
[6]; [7]
  growth inhibition: -18% (inactive)
[6]; [8]
  growth inhibition: 51% (inactive)
[6]; at 50.0 µM
  growth inhibition: -28.1% (inactive)
[4]; [7]
  growth inhibition: -7% (inactive)
[4]; [8]
  growth inhibition: 45% (inactive)
[4]; at 50.0 µM
  growth inhibition: 39% (inactive)
[5]; [7]
  growth inhibition: -2% (inactive)
[5]; [8]
  growth inhibition: 85% (active)
[5]; at 50.0 µM
  growth inhibition: 40% (inactive)

## COc1cc2c(cc1OC)C13CCN4CC5=CCOC6CC(=O)N2C1C6C5CC43 (centres undefined) (tested in a mixture with another compound)
[1]; [7]
  growth inhibition: -6% (inactive)
[1]; [8]
  growth inhibition: -24% (inactive)
[1]; at 50.0 µM
  growth inhibition: 7.15% (inactive) [middle of 6 runs]
[2]; [7]
  growth inhibition: -2% (inactive)
[2]; [8]
  growth inhibition: 1% (inactive)
[3]; [7]
  growth inhibition: -13% (inactive)
[3]; [8]
  growth inhibition: -8% (inactive)
[6]; [7]
  growth inhibition: -3% (inactive)
[6]; [8]
  growth inhibition: 2% (inactive)
[4]; [7]
  growth inhibition: 0% (inactive)
[4]; [8]
  growth inhibition: -2% (inactive)
[4]; at 50.0 µM
  growth inhibition: -1.4% (inactive) [middle of 6 runs]
[5]; [7]
  growth inhibition: -2% (inactive)
[5]; [8]
  growth inhibition: -4% (inactive)

## CC12CCC(O)CC1=CCC1C2CCC2(C)C(NC(=O)C3CCCN3C(=O)CN(CCCl)CCCl)CCC12 (centres undefined)
[1]; [7]
  growth inhibition: -5% (inactive)
[1]; [8]
  growth inhibition: 56% (inactive)
[1]; at 50.0 µM
  growth inhibition: 79% (active)
[2]; [7]
  growth inhibition: -4% (inactive)
[2]; [8]
  growth inhibition: 46% (inactive)
[2]; at 50.0 µM
  growth inhibition: 72.5% (active)
[3]; [7]
  growth inhibition: 1% (inactive)
[3]; [8]
  growth inhibition: 80% (active)
[3]; at 50.0 µM
  growth inhibition: 91.5% (active)
[4]; [7]
  growth inhibition: -6% (inactive)
[4]; [8]
  growth inhibition: 38% (inactive)
[4]; at 50.0 µM
  growth inhibition: 64.8% (inactive)
[5]; [7]
  growth inhibition: 12% (inactive)
[5]; [8]
  growth inhibition: 76% (active)
[5]; at 50.0 µM
  growth inhibition: 86.8% (active)

## O=P(O/C(=C\c1ccccc1)c1ccccc1)(c1ccccc1)c1ccccc1
[1]; [7]
  growth inhibition: 18% (inactive)
[1]; [8]
  growth inhibition: 96% (active)
[1]; at 50.0 µM
  growth inhibition: 96.8% (active)
[2]; [7]
  growth inhibition: 17% (inactive)
[2]; [8]
  growth inhibition: 98% (active)
[2]; at 50.0 µM
  growth inhibition: 98.3% (active)
[3]; [7]
  growth inhibition: 15% (inactive)
[3]; [8]
  growth inhibition: 98% (active)
[3]; at 50.0 µM
  growth inhibition: 98.2% (active)
[4]; [7]
  growth inhibition: 11% (inactive)
[4]; [8]
  growth inhibition: 97% (active)
[4]; at 50.0 µM
  growth inhibition: 97% (active)
[5]; [7]
  growth inhibition: 7% (inactive)
[5]; [8]
  growth inhibition: 97% (active)
[5]; at 50.0 µM
  growth inhibition: 93.7% (active)

## O=C(O)Cc1ccc2c(c1)OCO2.[Ag]
[1]; [7]
  growth inhibition: 99% (active)
[1]; [8]
  growth inhibition: 93% (active)
[1]; at 50.0 µM
  growth inhibition: 96% (active)
[2]; [7]
  growth inhibition: 99% (active)
[2]; [8]
  growth inhibition: 95% (active)
[2]; at 50.0 µM
  growth inhibition: 97% (active)
[3]; [7]
  growth inhibition: 99% (active)
[3]; [8]
  growth inhibition: 94% (active)
[3]; at 50.0 µM
  growth inhibition: 96.6% (active)
[6]; [7]
  growth inhibition: 99% (active)
[6]; [8]
  growth inhibition: 94% (active)
[6]; at 50.0 µM
  growth inhibition: 90.2% (active)
[4]; [7]
  growth inhibition: 99% (active)
[4]; [8]
  growth inhibition: 93% (active)
[4]; at 50.0 µM
  growth inhibition: 93.3% (active)
[5]; [7]
  growth inhibition: 99% (active)
[5]; [8]
  growth inhibition: 93% (active)
[5]; at 50.0 µM
  growth inhibition: 94.4% (active)

## C[As](C)SCCC(CCCCC(=O)O)S[As](C)C (centres undefined)
[1]; [7]
  growth inhibition: 27% (inactive)
[1]; [8]
  growth inhibition: 38% (inactive)
[1]; at 50.0 µM
  growth inhibition: 66.2% (inactive)
[2]; [7]
  growth inhibition: 27% (inactive)
[2]; [8]
  growth inhibition: 32% (inactive)
[2]; at 50.0 µM
  growth inhibition: 47% (inactive)
[3]; [7]
  growth inhibition: 2% (inactive)
[3]; [8]
  growth inhibition: -69% (inactive)
[3]; at 50.0 µM
  growth inhibition: 78.3% (active)
[4]; [7]
  growth inhibition: 2% (inactive)
[4]; [8]
  growth inhibition: -42% (inactive)
[4]; at 50.0 µM
  growth inhibition: 76.5% (active)
[5]; [7]
  growth inhibition: 39% (inactive)
[5]; [8]
  growth inhibition: 65% (inactive)
[5]; at 50.0 µM
  growth inhibition: 25.4% (inactive)

## NC(CS)C(=O)O (centres undefined)
[1]; at 50.0 µM
  growth inhibition: -4.8% (inactive) and 31.9% (inactive) and -26% (inactive)
[2]; at 50.0 µM
  growth inhibition: -7.5% (inactive) and -9.05% (inactive) and -3.1% (inactive)
[3]; at 50.0 µM
  growth inhibition: -7.95% (inactive) and 28.4% (inactive) and -35.2% (inactive)
[6]; at 50.0 µM
  growth inhibition: -0.4% (inactive) and 7.6% (inactive) and -1.55% (inactive)
[4]; at 50.0 µM
  growth inhibition: -17.2% (inactive) and 25.6% (inactive) and -38.2% (inactive)
[5]; at 50.0 µM
  growth inhibition: -8.1% (inactive) and 13.2% (inactive) and 1.75% (inactive)

## [Cl][Pt+2][Cl].[NH-]C1CCCC2CCC[N-]C12 (centres undefined)
[1]; [7]
  growth inhibition: 34% (inactive)
[1]; [8]
  growth inhibition: 97% (active)
[1]; at 50.0 µM
  growth inhibition: 20.6% (inactive)
[3]; [7]
  growth inhibition: 55% (inactive)
[3]; [8]
  growth inhibition: 98% (active)
[3]; at 50.0 µM
  growth inhibition: 57.8% (inactive)
[6]; [7]
  growth inhibition: 50% (inactive)
[6]; [8]
  growth inhibition: 86% (active)
[6]; at 50.0 µM
  growth inhibition: 34% (inactive)
[4]; [7]
  growth inhibition: 52% (inactive)
[4]; [8]
  growth inhibition: 84% (active)
[4]; at 50.0 µM
  growth inhibition: 38.5% (inactive)
[5]; [7]
  growth inhibition: 18% (inactive)
[5]; [8]
  growth inhibition: 97% (active)
[5]; at 50.0 µM
  growth inhibition: 76.1% (active)

## S=C=Nc1cccc(Cl)c1
[1]; [7]
  growth inhibition: -17% (inactive)
[1]; [8]
  growth inhibition: 84% (active)
[1]; at 50.0 µM
  growth inhibition: 85.2% (active)
[2]; [7]
  growth inhibition: -7% (inactive)
[2]; [8]
  growth inhibition: 90% (active)
[2]; at 50.0 µM
  growth inhibition: 86% (active)
[3]; [7]
  growth inhibition: -10% (inactive)
[3]; [8]
  growth inhibition: 90% (active)
[3]; at 50.0 µM
  growth inhibition: 88.8% (active)
[6]; [7]
  growth inhibition: 35% (inactive)
[6]; [8]
  growth inhibition: 65% (inactive)
[6]; at 50.0 µM
  growth inhibition: 80.3% (active)
[4]; [7]
  growth inhibition: 7% (inactive)
[4]; [8]
  growth inhibition: 89% (active)
[4]; at 50.0 µM
  growth inhibition: 85.2% (active)
[5]; [7]
  growth inhibition: 2% (inactive)
[5]; [8]
  growth inhibition: 89% (active)
[5]; at 50.0 µM
  growth inhibition: 79.3% (active)

## O=C1C=CC(=O)c2c(O)ccc(O)c21
[1]; [7]
  growth inhibition: 99% (active) and 16% (inactive)
[1]; [8]
  growth inhibition: 17% (inactive) and 93% (active)
[1]; at 50.0 µM
  growth inhibition: 89.1% (active) and 64% (inactive)
[2]; [7]
  growth inhibition: 99% (active) and -14% (inactive)
[2]; [8]
  growth inhibition: 14% (inactive) and 95% (active)
[2]; at 50.0 µM
  growth inhibition: 91.5% (active) and 68.8% (inactive)
[3]; [7]
  growth inhibition: 97% (active) and -5% (inactive)
[3]; [8]
  growth inhibition: 19% (inactive) and 95% (active)
[3]; at 50.0 µM
  growth inhibition: 91% (active) and 80.3% (active)
[6]; [7]
  growth inhibition: 98% (active) and 20% (inactive)
[6]; [8]
  growth inhibition: 16% (inactive) and 93% (active)
[6]; at 50.0 µM
  growth inhibition: 88.8% (active) and 77.7% (active)
[5]; [7]
  growth inhibition: 99% (active) and -4% (inactive)
[5]; [8]
  growth inhibition: 21% (inactive) and 92% (active)
[5]; at 50.0 µM
  growth inhibition: 88.4% (active)
